High-throughput results from PubChem.
AmpC no deterg: qHTS Inhibitors of AmpC Beta-Lactamase (assay without detergent); AmpC nitrocefin hydrolysis, absorbance 480 nm, 0.0001% Triton; P00811; AID 485341, 2010; Potency, µM (titrated, usually from 57.1 µM), inactives show at the highest dose activity change, negative = inhibition, actives largely listed as inhibitors; 330,000 tested, 0.52% active;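 also: plate controls were no compound for no effect and no enzyme for full effect; nearly all actives have a fitted effect of over 20% in size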
Target sequence (P00811 whole entry, looked up): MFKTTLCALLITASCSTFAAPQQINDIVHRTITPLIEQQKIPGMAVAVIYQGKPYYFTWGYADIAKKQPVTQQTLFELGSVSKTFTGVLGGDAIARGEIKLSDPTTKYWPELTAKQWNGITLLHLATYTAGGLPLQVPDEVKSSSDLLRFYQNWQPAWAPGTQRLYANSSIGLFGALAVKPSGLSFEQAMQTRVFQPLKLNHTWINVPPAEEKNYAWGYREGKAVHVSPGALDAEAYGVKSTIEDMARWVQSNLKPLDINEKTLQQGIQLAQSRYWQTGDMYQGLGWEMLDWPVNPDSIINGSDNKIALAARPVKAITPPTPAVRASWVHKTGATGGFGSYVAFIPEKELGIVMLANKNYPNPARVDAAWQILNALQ
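20 mM phosphate pH 7.0 + 0.01% (detergent screen) or 0.0001% Triton X-100; 5.3 nM AmpC reagent; cpd preinc 15 min RT; nitrocefin (800 uM stock) to start; A480 q20 s × 4 min; Activity was normalised to no-enzyme and no-compound control wells.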
AmpC inh detg: qHTS Inhibitors of AmpC Beta-Lactamase (assay with detergent) | AmpC hydrolysis of nitrocefin, absorbance 480 nm, 0.01% Triton | Potency, µM (titrated, usually from 114 µM), for inactives: top-dose activity change, negative = inhibition, hits mostly inhibitors | 370,000 tested, 0.041% active | AID 485294, 2010;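 also: 0% = no-compound wells and -100% = no-enzyme wells; nearly all actives have a fitted effect of over 25% in size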
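AmpC (5.3 nM in the dispensed reagent) in 20 mM phosphate pH 7.0 with 0.01% (detergent screen) or 0.0001% Triton X-100 was preincubated with compounds for 15 min at room temperature. Nitrocefin was then added from an 800 uM solution, and hydrolysis was followed at 480 nm.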
Pf growth 48h: Primary qHTS for delayed death inhibitors of the malarial parasite plastid, 48 hour incubation; P. falciparum luciferase growth in erythrocytes, 48 h; Potency, µM (top dose mostly 28.7 µM), without a hit: at the top dose activity change, negative = inhibition, hits mostly inhibitors; 310,000 tested, 5.9% active; also: % is scaled to controls: 0 for no effect and ±100 for the full control effect
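Compounds are pin-transferred into medium, infected erythrocytes (2% hematocrit, 0.1% parasitemia final) are added, and plates sit one parasite generation at 37 C in 5% CO2. Detection reagent is then added and luminescence measured.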
Sm TGR inh: qHTS Assay for the Inhibitors of Schistosoma Mansoni Peroxiredoxins. Schistosoma mansoni thioredoxin glutathione reductase (TGR), Q962Y6. purified TGR, DTNB reduction, TNB absorbance 405 nm. Potency, µM (top dose mostly 114 µM), inactives show top-dose activity change, negative = inhibition, actives largely listed as inhibitors. 360,000 tested, 3% active. AID 485364, 2010; also: % is scaled to controls: 0 for no effect and ±100 for the full control effect; nearly all actives have a fitted effect of over 60% in size
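TGR 20 nM + NADPH 100 uM (dispensed conc.), cpd preinc 15 min RT; start with NADPH (500 uM addition) then DTNB (15 mM addition). Kinetic TNB absorbance, 405 nm filter. Four-parameter Hill fit across titration.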
Pf growth 96h: Primary qHTS for delayed death inhibitors of the malarial parasite plastid, 96 hour incubation. P. falciparum luciferase reporter growth, 96 h. Potency, µM (highest dose often 28.7 µM), for the others: at the top dose activity change, negative = inhibition, hits mostly inhibitors. 320,000 tested, 6.9% active. AID 504834, 2011; also: % is scaled to controls: 0 for no effect and ±100 for the full control effect
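Delayed-death screen, second-generation endpoint: infected erythrocytes, 2% hematocrit, 0.05% parasitemia final; 96 hours at 37 C, 5% CO2; luciferase detection reagent; luminescence decrease equals reduced growth.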
SARS PLP yeast: qHTS of Yeast-based Assay for SARS-CoV PLP. S. cerevisiae expressing SARS-CoV PLpro, growth rescue. Potency, µM (series often up to 32.9 µM), inactives show at the highest dose activity, positive = growth rescue, most hits filed as activators. 330,000 tested, 0.19% active; calls by dose curve; also: 0% is about no effect; nearly all actives have a fitted effect of over 55% in size
An asterisk follows results filed as active; ? = inconclusive; · = not tested or not shown. This is a sample that favours compounds with a hit; in the whole collection about 12% have one here. Unless noted, calls follow the shape of the dose curve; as a rule, active = well fitted curve in the direction sought with a large enough effect; inconclusive = small, poorly fitted or top-dose-only effect, or another doubt; inactive = no such curve, though single readings can be large; an effect the other way counts as inactive or inconclusive. Potency is read from the fitted curve at half-maximal effect.

SMILES | AmpC no deterg | AmpC inh detg | Pf growth 48h | Sm TGR inh | Pf growth 96h | SARS PLP yeast
COc1cccc(=O)c2c(C)n(-c3ccc(C(=O)O)cc3)c(C)c12 | -41% | 2% | ? | ? | 23% | 1%
O=C(O)c1ccc2c(c1)C(=O)N([C@H](Cc1ccc3ccccc3c1)C(=O)O)C2=O | -13% | ? | -24% | -3% | 16% | 5%
O=S(=O)(c1ccc(Cl)c(C(F)(F)F)c1)N1CCN(c2ccccn2)CC1 | -19% | -9% | 2% | -3% | 8% | 2%
O=S(=O)(NCCc1csc2nc(-c3ccc(F)cc3)nn12)c1ccc(Oc2ccccc2)cc1 | · | 1% | · | 9% | · | ·
CSc1ccccc1NC(=O)c1ccc(N2CC3CC(C2)c2cccc(=O)n2C3)c(NC(=O)c2ccncc2)c1 (stereo not given) | 134% | -10% | 9.3µM* | 3% | ? | 3%
COc1ccc(NC(=O)CCCc2nc(-c3ccco3)no2)c(OC)c1 | · | 16% | · | 2% | · | ·
Cc1ccccc1OCC(=O)N1N=C(C(F)(F)F)CC1(O)C(C)(C)C (stereo not given) | 1% | -1% | 10µM* | ? | ? | -11%
N#Cc1c(-c2ccccc2Cl)noc1/C=C/Nc1ccc(C(=O)O)cc1 | -40% | 4% | 72% | -21% | 71% | -4%
Cc1cc(Cl)ccc1NC(=O)C1CCN(S(=O)(=O)c2ccc3[nH]c(=O)ccc3c2)CC1 | · | 4% | · | 2% | · | ·
COc1ccc(C(=O)O)cc1S(=O)(=O)Nc1ccc(Oc2ccccc2)cc1 | -20% | -7% | ? | -20% | -19% | 8%
O=C1/C(=C/c2cccc(Br)c2)SC(=S)N1CCC(=O)N(CCO)c1ccccc1 | 56% | -8% | -19% | -12% | -20% | 2%
COc1ccc(OC)c(C(O)C2CCCCN2)c1 (stereo not given) | -26% | ? | ? | -5% | 3.3µM* | -1%
COC(=O)C1CCN(c2nc3ccccc3nc2C(C#N)C(=O)NCCc2ccccc2)CC1 (stereo not given) | -4% | 1% | -2% | 9% | 15µM* | 3%
O=C(N/N=C/c1ccc(Cl)cc1)C1CC12CCC2 (stereo not given) | -14% | 2% | 122% | -1% | 44% | -2%
O=C(c1ccc([N+](=O)[O-])o1)N1CCc2ccccc21 | -25% | 2% | ? | -7% | ? | 18%
COc1cc2c(ccc3cc(OC)c(OC)c(O)c32)cc1O | -53% | -2% | ? | 45µM* | 4% | 1%
COc1ccccc1C(CC(=O)Nc1ccccc1C)c1ccc(OC(C)C)cc1 (stereo not given) | -27% | -9% | 15µM* | 0% | ? | -16%
O=C(Nc1cc(S(=O)(=O)N2CCOCC2)ccc1N1CCOCC1)c1ccc(S(=O)(=O)N2CCCCC2)cc1 | 181% | -3% | 12µM* | 18% | ? | -4%
CCn1ccnc1CN(C)Cc1cn(-c2ccc(C)cc2)nc1-c1cccc(C)c1 | 105% | -2% | 6.6µM* | 5% | ? | 0%
CCN(CC)S(=O)(=O)c1ccc2c(c1)nc(SCC(=O)N1CCCCCC1)n2-c1ccc(OC)cc1 | 81% | 6% | 13µM* | -6% | · | 3%
COC(=O)C1=C(c2ccc(F)cc2OCc2ccccc2)C[C@@H]2CC[C@H]1N2C(=O)NC1CC1 | 110% | -2% | ? | -24% | ? | -2%
CC1=C[C@@H](O)CC(C)(C)[C@@H]1/C=C/C(C)=C/C=C/C(C)=C/C=C/C=C(C)/C=C/C=C(C)/C=C/C1=C(C)C[C@H](O)CC1(C)C | · | · | ? | · | 4.3µM* | ·
COC(=O)C(CCSC)NC(=O)Cn1ncc2c(=O)oc3ccc(C)cc3c21 (stereo not given) | -1% | ? | 24% | -11% | 15µM* | 20%
Oc1cc2c(cc1O)[C@H]1c3ccccc3CN[C@@H]1CC2 | -18% | -3% | · | 8.9µM* | · | 4%
CC(C)CN(CCNC(=O)CCN1N=C(c2ccccc2)CCC1=O)CC(C)C | · | 0% | · | 10% | · | ·
SMILES | AmpC no deterg | AmpC inh detg | Pf growth 48h | Sm TGR inh | Pf growth 96h | SARS PLP yeast
Cc1ccc(C(=O)N2CCN(c3ccc([N+](=O)[O-])c(NCc4ccco4)c3)CC2)cc1 | 20% | 0% | ? | -1% | 4.7µM* | 1%
Cc1ccc(-c2cc(C(F)F)n3ncc(C(=O)N4CCN(c5ccccn5)CC4)c3n2)cc1 | 11µM* | -6% | ? | 1% | ? | -29%
Cc1ccc(O)c(NC(=O)c2nc3nc(C)cc(C(F)F)n3n2)c1 | · | 21% | · | 19% | · | ·
CC(=O)N1CCCc2cc(S(=O)(=O)NC(C(=O)NCc3ccc(C)cc3)C(C)C)ccc21 (stereo not given) | 31% | ? | -17% | 4% | 22% | 4%
CCOC(=O)c1cnc2cc(C(F)(F)F)ccc2c1Nc1cc(C)ccc1OC | · | -2% | · | 2% | · | ·
CCN(C(=O)CCn1cnc2onc(-c3ccc(F)cc3)c2c1=O)c1ccc(OC)cc1 | · | 17% | · | 4% | · | ·
Fc1ccc(CN2CCN(c3ncnc4scc(-c5ccccc5)c34)CC2)cc1 | 67% | -8% | ? | -9% | 10µM* | -2%
COc1cc(C2NC(=S)NC(O)(C(F)(F)F)C2C(=O)c2cccs2)cc(OC)c1O (stereo not given) | -33% | 14% | 58% | -5% | 48% | 19%
CC(=O)C1=C(O)C(=O)N(CCCN2CCOCC2)C1c1ccccc1[N+](=O)[O-] (stereo not given) | -22% | -6% | -13% | 45µM* | -2% | -1%
COCCCNC(=O)C(=O)NCCCOC(C)C | 0.28µM* | 1% | 3% | 1% | 12µM* | 0%
O=S(=O)(/N=C(\c1ccc(Cl)cc1)N1CCOCC1)c1ccccc1 | 0% | -11% | 1% | -4% | 51% | -23%
Nc1nc(-c2cccc(NS(=O)(=O)c3ccccc3)c2)cs1 | -9% | 8% | ? | 1% | -9% | 2%
O=C(COC(=O)CNC(=O)c1ccccc1)Nc1cccc(Br)c1 | -20% | -7% | 8% | -11% | ? | 0%
Cc1nc(NCCc2ccccc2F)c(C#N)c(C)c1[N+](=O)[O-] | ? | 0% | ? | 1% | 10% | 4%
O=C(CCNc1ccc(F)c(Cl)c1)c1ccco1 | -23% | -5% | -3% | 8.9µM* | ? | -18%
CC(C)NC(=O)CCCOc1ccc(Cl)cc1Cl | 23% | ? | · | -3% | 10µM* | -9%
CN(C)CCCN(C(=O)c1ccc(C(=O)c2ccccc2)cc1)c1nc2c(F)cccc2s1 | 100% | 3% | ? | -5% | -8% | -2%
CCC(Sc1nncn2c1cc1occc12)C(=O)Nc1ccc(C)c(Cl)c1 (stereo not given) | · | -10% | · | -9% | · | ·
CC(Oc1ccccc1)C(=O)Nc1ccc(S(=O)(=O)NCC2CCCO2)cc1 (stereo not given) | -8% | -14% | -7% | -2% | · | 2%
